Test results: ChEMBL document CHEMBL2218924, “A broad activity screen in support of a chemogenomic map for kinase signalling research and drug discovery” (Biochem J, 2013)

Assays:
[1] = target: T1, CDK9/cyclin T1 (Homo sapiens) (UniProt O60563+P50750); settings: at 1 µM
[2] = target: T1, CDK9/cyclin T1 (Homo sapiens); settings: at 10 µM
[3] = target: T2, Serine/threonine-protein kinase Chk1 (Homo sapiens) (UniProt O14757); settings: at 1 µM
T2 sequence (whole entry): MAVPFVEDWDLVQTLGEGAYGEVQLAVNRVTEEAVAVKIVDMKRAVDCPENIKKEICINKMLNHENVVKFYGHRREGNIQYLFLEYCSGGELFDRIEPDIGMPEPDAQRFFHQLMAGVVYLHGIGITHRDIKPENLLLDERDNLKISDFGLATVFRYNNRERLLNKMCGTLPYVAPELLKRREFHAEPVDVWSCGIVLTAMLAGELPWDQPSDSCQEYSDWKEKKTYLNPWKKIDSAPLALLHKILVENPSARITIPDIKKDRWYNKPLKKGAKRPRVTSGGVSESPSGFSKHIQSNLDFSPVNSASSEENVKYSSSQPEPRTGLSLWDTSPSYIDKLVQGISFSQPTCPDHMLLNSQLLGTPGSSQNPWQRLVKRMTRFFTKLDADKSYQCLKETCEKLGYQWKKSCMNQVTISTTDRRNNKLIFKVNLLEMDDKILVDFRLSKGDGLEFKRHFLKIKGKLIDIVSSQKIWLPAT

[4] = target: T2, Serine/threonine-protein kinase Chk1 (Homo sapiens); settings: at 10 µM
[5] = target: Serine/threonine-protein kinase Chk2 (Homo sapiens) (UniProt O96017); settings: at 1 µM
Sequence of Serine/threonine-protein kinase Chk2 (Homo sapiens) (O96017 whole entry, canonical isoform): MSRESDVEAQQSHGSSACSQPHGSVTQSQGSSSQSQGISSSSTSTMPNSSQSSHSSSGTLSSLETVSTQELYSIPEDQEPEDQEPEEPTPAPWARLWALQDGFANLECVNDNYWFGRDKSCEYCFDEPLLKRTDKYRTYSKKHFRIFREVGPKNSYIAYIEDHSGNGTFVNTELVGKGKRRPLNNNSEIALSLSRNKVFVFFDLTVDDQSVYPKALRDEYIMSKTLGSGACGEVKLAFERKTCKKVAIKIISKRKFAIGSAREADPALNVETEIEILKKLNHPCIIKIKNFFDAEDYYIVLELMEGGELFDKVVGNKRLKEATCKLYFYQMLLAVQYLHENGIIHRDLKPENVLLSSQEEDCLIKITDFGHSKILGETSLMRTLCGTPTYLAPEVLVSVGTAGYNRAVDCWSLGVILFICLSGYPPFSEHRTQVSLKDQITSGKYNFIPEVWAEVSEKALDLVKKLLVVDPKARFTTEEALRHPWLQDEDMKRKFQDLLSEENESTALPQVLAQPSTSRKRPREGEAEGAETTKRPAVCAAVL

[6] = target: Serine/threonine-protein kinase Chk2 (Homo sapiens) (UniProt O96017); settings: at 10 µM
[7] = target: Casein kinase I isoform delta (Homo sapiens) (UniProt P48730); settings: at 1 µM
Sequence of Casein kinase I isoform delta (Homo sapiens) (P48730 whole entry, looked up, canonical isoform): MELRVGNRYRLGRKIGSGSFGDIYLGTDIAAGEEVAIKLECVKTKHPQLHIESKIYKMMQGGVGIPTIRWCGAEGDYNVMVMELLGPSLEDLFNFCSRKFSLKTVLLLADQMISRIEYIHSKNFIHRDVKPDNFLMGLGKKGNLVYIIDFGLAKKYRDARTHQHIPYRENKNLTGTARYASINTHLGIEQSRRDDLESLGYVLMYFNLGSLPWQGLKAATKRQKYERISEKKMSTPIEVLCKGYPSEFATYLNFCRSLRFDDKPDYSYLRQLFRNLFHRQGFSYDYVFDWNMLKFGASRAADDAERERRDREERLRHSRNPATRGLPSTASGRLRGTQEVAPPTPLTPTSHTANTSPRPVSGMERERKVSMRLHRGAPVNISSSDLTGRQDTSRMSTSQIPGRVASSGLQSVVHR

[8] = target: Casein kinase I isoform delta (Homo sapiens) (UniProt P48730); settings: at 10 µM
[9] = target: Dual specificity protein kinase CLK3 (Homo sapiens) (UniProt P49761); settings: at 1 µM
Sequence of Dual specificity protein kinase CLK3 (Homo sapiens) (P49761 whole entry, looked up): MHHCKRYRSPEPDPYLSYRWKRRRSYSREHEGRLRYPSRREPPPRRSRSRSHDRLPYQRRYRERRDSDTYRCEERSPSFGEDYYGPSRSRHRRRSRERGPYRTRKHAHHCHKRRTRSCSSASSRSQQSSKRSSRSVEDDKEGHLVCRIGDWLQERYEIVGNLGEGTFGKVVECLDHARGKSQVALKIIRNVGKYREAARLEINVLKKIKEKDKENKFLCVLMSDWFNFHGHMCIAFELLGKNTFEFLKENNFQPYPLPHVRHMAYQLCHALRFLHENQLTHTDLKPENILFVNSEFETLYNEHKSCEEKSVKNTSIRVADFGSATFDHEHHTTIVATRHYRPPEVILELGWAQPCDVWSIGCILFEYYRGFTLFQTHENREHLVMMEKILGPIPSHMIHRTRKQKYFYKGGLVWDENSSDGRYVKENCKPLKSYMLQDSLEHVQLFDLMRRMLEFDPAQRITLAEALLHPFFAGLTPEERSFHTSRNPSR

[10] = target: Dual specificity protein kinase CLK3 (Homo sapiens) (UniProt P49761); settings: at 10 µM
[11] = target: Casein kinase II subunit alpha' (Homo sapiens) (UniProt P19784); settings: at 1 µM
Sequence of Casein kinase II subunit alpha' (Homo sapiens) (P19784 whole entry, looked up): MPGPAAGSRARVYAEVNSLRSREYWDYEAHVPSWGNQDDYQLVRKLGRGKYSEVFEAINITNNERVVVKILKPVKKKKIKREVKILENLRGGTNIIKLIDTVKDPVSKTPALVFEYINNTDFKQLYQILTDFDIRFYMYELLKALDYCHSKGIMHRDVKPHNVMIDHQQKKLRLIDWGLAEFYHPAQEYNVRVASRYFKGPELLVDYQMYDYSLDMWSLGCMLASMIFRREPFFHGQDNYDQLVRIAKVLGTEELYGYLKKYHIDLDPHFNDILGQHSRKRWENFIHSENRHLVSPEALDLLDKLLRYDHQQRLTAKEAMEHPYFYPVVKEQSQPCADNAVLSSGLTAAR

[12] = target: Dual specificity protein kinase CLK2 (Homo sapiens) (UniProt P49760); settings: at 1 µM
Sequence of Dual specificity protein kinase CLK2 (Homo sapiens) (P49760 whole entry, looked up, canonical isoform): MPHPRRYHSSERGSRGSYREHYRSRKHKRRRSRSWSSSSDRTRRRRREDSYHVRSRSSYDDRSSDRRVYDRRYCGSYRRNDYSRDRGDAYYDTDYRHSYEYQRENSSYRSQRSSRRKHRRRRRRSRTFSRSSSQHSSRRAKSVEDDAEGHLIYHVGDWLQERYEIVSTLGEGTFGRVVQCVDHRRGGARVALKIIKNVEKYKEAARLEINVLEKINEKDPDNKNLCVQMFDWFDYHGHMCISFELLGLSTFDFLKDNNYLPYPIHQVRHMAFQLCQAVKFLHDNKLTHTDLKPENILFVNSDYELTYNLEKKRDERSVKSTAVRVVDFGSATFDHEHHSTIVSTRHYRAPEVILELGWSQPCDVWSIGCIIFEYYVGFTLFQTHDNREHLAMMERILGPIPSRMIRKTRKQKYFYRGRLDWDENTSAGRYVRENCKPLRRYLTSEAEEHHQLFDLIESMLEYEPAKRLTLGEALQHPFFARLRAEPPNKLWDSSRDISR

[13] = target: Dual specificity protein kinase CLK2 (Homo sapiens) (UniProt P49760); settings: at 10 µM
[14] = target: Casein kinase I isoform gamma-1 (Homo sapiens) (UniProt Q9HCP0); settings: at 1 µM
Sequence of Casein kinase I isoform gamma-1 (Homo sapiens) (Q9HCP0 whole entry, looked up, canonical isoform): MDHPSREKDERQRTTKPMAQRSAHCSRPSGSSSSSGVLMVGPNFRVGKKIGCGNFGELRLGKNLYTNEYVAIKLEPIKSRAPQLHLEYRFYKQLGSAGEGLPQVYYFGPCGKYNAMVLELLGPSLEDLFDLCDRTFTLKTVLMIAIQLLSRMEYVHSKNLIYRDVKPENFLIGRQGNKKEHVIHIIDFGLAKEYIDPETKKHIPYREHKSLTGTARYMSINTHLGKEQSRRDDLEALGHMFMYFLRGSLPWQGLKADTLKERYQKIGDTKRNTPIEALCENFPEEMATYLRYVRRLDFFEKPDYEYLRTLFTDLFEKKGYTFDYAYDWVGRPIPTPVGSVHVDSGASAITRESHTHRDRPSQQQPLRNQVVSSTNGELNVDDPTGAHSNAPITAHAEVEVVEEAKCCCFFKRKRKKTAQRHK

[15] = target: Casein kinase I isoform gamma-1 (Homo sapiens) (UniProt Q9HCP0); settings: at 10 µM
[16] = target: T3, Casein kinase II (Homo sapiens) (UniProt P67870+P68400+P19784); settings: at 1 µM
T3 sequence (P19784 whole entry, looked up): as the sequence (P19784 whole entry, looked up) above
T3 sequence (P67870 whole entry, looked up): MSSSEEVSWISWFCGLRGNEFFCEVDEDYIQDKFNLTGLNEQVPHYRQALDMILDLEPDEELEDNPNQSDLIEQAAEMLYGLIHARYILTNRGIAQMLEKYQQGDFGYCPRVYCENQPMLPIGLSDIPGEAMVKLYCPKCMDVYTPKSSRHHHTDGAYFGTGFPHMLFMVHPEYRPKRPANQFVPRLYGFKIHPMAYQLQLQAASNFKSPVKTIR
T3 sequence (P68400 whole entry, looked up): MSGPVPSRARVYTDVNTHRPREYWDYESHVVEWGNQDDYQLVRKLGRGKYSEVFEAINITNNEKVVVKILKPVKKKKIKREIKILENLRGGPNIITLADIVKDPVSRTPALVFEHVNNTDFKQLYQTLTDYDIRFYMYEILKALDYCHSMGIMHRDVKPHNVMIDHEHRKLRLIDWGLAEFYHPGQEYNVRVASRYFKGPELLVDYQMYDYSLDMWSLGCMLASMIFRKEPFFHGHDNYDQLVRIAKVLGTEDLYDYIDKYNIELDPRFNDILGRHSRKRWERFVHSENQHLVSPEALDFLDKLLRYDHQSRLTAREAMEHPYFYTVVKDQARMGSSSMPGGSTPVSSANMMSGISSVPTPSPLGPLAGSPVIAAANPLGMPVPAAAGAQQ

[17] = target: T3, Casein kinase II (Homo sapiens); settings: at 10 µM
[18] = target: Casein kinase II subunit alpha' (Homo sapiens) (UniProt P19784); settings: at 10 µM
[19] = target: Tyrosine-protein kinase CSK (Homo sapiens) (UniProt P41240); settings: at 1 µM
Sequence of Tyrosine-protein kinase CSK (Homo sapiens) (P41240 2-450 limits assumed): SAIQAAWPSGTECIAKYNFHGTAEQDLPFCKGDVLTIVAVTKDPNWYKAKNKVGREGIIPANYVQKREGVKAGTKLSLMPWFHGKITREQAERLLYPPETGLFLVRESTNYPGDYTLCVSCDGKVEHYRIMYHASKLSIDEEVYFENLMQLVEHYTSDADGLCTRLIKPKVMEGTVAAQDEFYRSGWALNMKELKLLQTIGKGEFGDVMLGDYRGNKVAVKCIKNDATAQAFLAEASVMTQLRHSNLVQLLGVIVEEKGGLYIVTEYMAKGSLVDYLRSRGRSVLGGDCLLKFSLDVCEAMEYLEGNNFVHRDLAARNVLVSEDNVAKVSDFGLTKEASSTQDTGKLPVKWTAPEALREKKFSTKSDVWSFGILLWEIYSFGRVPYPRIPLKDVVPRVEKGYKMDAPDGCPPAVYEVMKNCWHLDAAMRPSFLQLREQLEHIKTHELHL

[20] = target: Tyrosine-protein kinase CSK (Homo sapiens) (UniProt P41240); settings: at 10 µM

Compound	residual activity [1]	residual activity [2]	residual activity [3]	residual activity [4]	residual activity [5]	residual activity [6]	residual activity [7]	residual activity [8]	residual activity [9]	residual activity [10]	residual activity [11]	residual activity [12]	residual activity [13]	residual activity [14]	residual activity [15]	residual activity [16]	residual activity [17]	residual activity [18]	residual activity [19]	residual activity [20]
NCCNc1ncc(C(N)=O)c(Nc2cccc(C(F)(F)F)c2)n1	73%	21%	66%	27%	15%	2%	79%	58%	82%	63%	–	–	–	–	–	–	–	–	–	–
O=C1NC(=O)C(c2c[nH]c3ccccc23)=C1c1c[nH]c2ccccc12	36%	5%	–	53%	73%	25%	–	56%	60%	29%	118%	27%	5%	–	–	–	–	–	–	–
NC(=O)Nc1sc(-c2ccc(F)cc2)cc1C(N)=O	89%	42%	37%	7%	34%	4%	71%	31%	–	–	78%	105%	46%	104%	71%	68%	34%	18%	92%	56%
CC(C)c1nn(-c2c(Cl)cccc2Cl)c2nc(Cc3ccc(OCCO)cc3)[nH]c(=O)c12	2%	0%	93%	95%	91%	80%	79%	53%	77%	59%	108%	38%	48%	74%	89%	100%	96%	94%	123%	106%
O=C(Nc1nc2ccccc2n1CCN1CCOCC1)c1cccc([N+](=O)[O-])c1	41%	58%	85%	–	79%	67%	64%	62%	55%	56%	–	26%	24%	58%	67%	86%	–	–	103%	105%
O=C1Nc2ccc(Cl)cc2/C1=C/c1cc(Cl)c(O)c(Cl)c1	90%	69%	75%	64%	76%	25%	77%	35%	70%	29%	92%	84%	45%	89%	75%	41%	4%	32%	96%	–
CC(C)N(CCC(=O)c1ccc2ccccc2c1)Cc1ccccc1	–	–	–	–	100%	72%	–	–	74%	–	–	–	–	82%	–	–	–	–	–	–
O=C(NC(NC(=S)Nc1ccc(F)c([N+](=O)[O-])c1)C(Cl)(Cl)Cl)C(c1ccccc1)c1ccccc1 (configuration not stated)	101%	95%	–	–	–	82%	45%	64%	94%	84%	–	–	–	94%	55%	–	85%	–	95%	101%
COc1ccc(COc2ccc(Cc3cnc(N)nc3N)cc2OC)cc1	–	–	–	–	–	–	–	–	–	3%	110%	108%	100%	–	–	–	–	74%	–	–
CCOC(=O)c1c(C)[nH]c(/C=C2\C(=O)Nc3ccccc32)c1C	–	–	90%	92%	45%	34%	77%	62%	82%	73%	131%	95%	95%	88%	81%	77%	118%	89%	–	–
O=C(Nc1ccc(Cl)cc1)c1ccccc1NCc1ccncc1	–	–	–	–	–	–	–	–	–	–	–	120%	99%	–	–	–	–	–	–	–
O=C1NC(=O)C(c2cn(CCCO)c3ncccc23)=C1c1cnccn1	89%	82%	–	–	88%	79%	79%	79%	74%	78%	57%	52%	36%	93%	90%	76%	66%	52%	–	97%
O=S(=O)(c1cccc2cnccc12)N1CCCNCC1	81%	29%	–	–	–	54%	–	–	–	81%	–	–	–	124%	100%	–	–	–	–	–
NC(=O)c1cccc(-c2cc(Nc3ccc(OC(F)(F)F)cc3)ncn2)c1	–	69%	99%	96%	95%	87%	90%	74%	97%	–	–	–	–	94%	63%	99%	97%	–	–	–
Nc1nccc(-c2c(-c3ccc(F)cc3)ncn2C2CCNCC2)n1	–	–	–	–	–	–	–	–	–	68%	–	69%	30%	72%	21%	–	–	60%	–	–
COc1ccc(-c2cnc3c(-c4ccsc4)cnn3c2)cc1	–	–	87%	95%	–	–	–	–	80%	61%	–	–	–	98%	92%	–	–	–	–	98%
Fc1ccc(-c2nc3n(c2-c2ccncc2)CCS3)cc1	–	–	–	–	92%	88%	3%	1%	97%	86%	–	–	–	86%	28%	99%	98%	–	–	–
COc1cc2nccc(Oc3ccc(NC(=O)Nc4cc(C)on4)c(Cl)c3)c2cc1OC	–	72%	–	–	79%	30%	–	–	80%	4%	–	–	99%	–	–	–	–	–	72%	35%
O=c1cc(N2CCOCC2)oc2c(-c3ccccc3)cccc12	–	–	–	–	–	–	–	–	–	–	–	–	–	–	–	54%	12%	42%	–	–

Compound	residual activity [1]	residual activity [2]	residual activity [3]	residual activity [4]	residual activity [5]	residual activity [6]	residual activity [7]	residual activity [8]	residual activity [9]	residual activity [10]	residual activity [11]	residual activity [12]	residual activity [13]	residual activity [14]	residual activity [15]	residual activity [16]	residual activity [17]	residual activity [18]	residual activity [19]	residual activity [20]
c1ccc(-c2cnc(Nc3ccc(OCCN4CCCC4)cc3)s2)cc1	26%	4%	–	–	–	–	81%	54%	–	–	127%	–	30%	–	–	–	–	81%	–	–
NC(=O)c1ccc(-c2nc(-c3ccc4c(c3)OCCO4)c(-c3ccccn3)[nH]2)cc1	–	–	–	–	92%	81%	17%	2%	81%	76%	–	–	–	82%	83%	95%	97%	–	119%	91%
O=c1c(-c2ccc(F)cc2)c(-c2ccncc2)[nH]n1-c1ccc(Cl)cc1	100%	100%	–	–	43%	33%	44%	5%	–	81%	–	122%	101%	–	62%	–	–	–	–	–
Cn1c2ccccc2c2c3c(c4c5ccccc5n(CCC#N)c4c21)CNC3=O	–	36%	2%	0%	25%	15%	70%	48%	–	1%	129%	–	–	–	–	–	103%	96%	107%	102%
N#Cc1c(NC(=O)c2cccc3ccccc23)sc2c1CCCC2	99%	100%	–	–	–	76%	83%	77%	77%	87%	–	–	99%	–	–	97%	99%	–	–	99%
CC(C)(C)c1nc2c3ccc(F)cc3c3c(=O)[nH]ccc3c2[nH]1	–	–	37%	24%	2%	1%	–	–	68%	13%	100%	34%	50%	–	–	56%	63%	34%	–	–
COc1ccc(Cl)cc1NC(=O)Nc1cc(C)nc2ccccc12	–	–	86%	81%	85%	–	–	–	–	–	–	–	–	94%	100%	94%	–	–	–	–
CCCCc1c(-c2ccc(OC)cc2)[nH]c2nccnc12	10%	17%	–	–	44%	11%	85%	73%	85%	73%	111%	78%	–	79%	77%	–	–	–	–	–
COc1ccc(CNC(=O)Nc2ncc([N+](=O)[O-])s2)cc1	–	5%	–	–	–	77%	–	–	–	–	–	102%	105%	–	–	–	–	–	81%	74%
Oc1cccc(-c2nc(N3CCOCC3)c3oc4ncccc4c3n2)c1	–	–	93%	100%	100%	68%	83%	72%	79%	30%	140%	118%	89%	90%	98%	89%	124%	79%	–	–
CCN1/C(=C/C(C)=O)Sc2ccc(OC)cc21	–	–	–	–	–	–	29%	4%	77%	40%	–	20%	6%	69%	21%	–	–	–	–	–
CC(C)[C@H](CO)Nc1nc(Nc2cc(N)cc(Cl)c2)c2ncn(C(C)C)c2n1	–	–	–	–	67%	30%	74%	26%	–	–	120%	–	–	–	–	–	93%	96%	–	73%
O=C(CCCc1ccc(-c2ccccc2F)cc1)Nc1ccc(O)cc1	104%	–	93%	108%	91%	72%	98%	92%	92%	89%	106%	–	–	107%	102%	92%	97%	102%	104%	107%
CN([C@@H](Cc1ccc(OS(=O)(=O)c2cccc3cnccc23)cc1)C(=O)N1CCN(c2ccccc2)CC1)S(=O)(=O)c1cccc2cnccc12	–	–	–	–	–	79%	–	–	–	–	–	–	–	–	73%	–	–	–	–	–
CSc1nc(-c2ccc(F)cc2)c(-c2ccnc(NC(C)c3ccccc3)c2)[nH]1 (configuration not stated)	96%	–	95%	78%	5%	3%	35%	9%	84%	86%	–	–	89%	62%	11%	99%	99%	–	102%	84%
N#C/C(=C\c1ccc(O)c(O)c1)C(=O)NCc1ccccc1	–	–	–	–	89%	73%	80%	87%	82%	–	129%	–	80%	–	–	–	–	100%	–	–
O=C1Nc2ccccc2/C1=C\c1c(Cl)[nH]c2ccccc12	80%	34%	–	–	75%	41%	85%	51%	–	76%	–	–	–	–	–	–	–	–	–	99%
COc1cc2ncnc(Nc3cccc(Cl)c3)c2cc1OC	–	71%	–	89%	79%	42%	87%	62%	–	84%	128%	110%	74%	100%	81%	–	–	102%	111%	80%
O=C1Cc2c([nH]c3ccc(Br)cc23)-c2ccccc2N1	–	–	77%	53%	–	–	80%	68%	78%	67%	–	80%	56%	–	71%	79%	55%	92%	–	81%
